Reference: ChEMBL document CHEMBL3988442, “University of Dundee, Small-Polar-MMV Screening Library” (2021)
In all, about 48,000 compounds went through this assay and about 13,000 (27%) showed an effect of 50% or more. Some of the results follow.

Test system: Wolbachia pipientis
Experiment: Anti-Wolbachia Cell-Based Screen
Assay type: functional
Design: scale not given: in the data most compounds retested in dose-response had high values
Details: 5 µM

| Compound | Percent Effect [%] |
| --- | --- |
| O=C(O)C(F)(F)F.O=C1CO[C@@H]2CN(C3CCOCC3)C[C@H]2N1Cc1cccc(F)c1 | 2.353 |
| CCOCC(=O)NCCc1ccc(I)s1 | -15.02 |
| O=C(c1cc(C2CC2)[nH]n1)N1CCCN(c2nccs2)CC1 | -25.45 |
| O=C(c1ccco1)N1CCCC(c2cc(C(F)(F)F)n3ncnc3n2)C1 (stereo not given) | 95.67 |
| CS(=O)(=O)NCC1CCCN(C(=O)Nc2ccccc2F)C1 (stereo not given) | 119.4 |
| COC(=O)c1cccc(C(=O)N(C)Cc2cccc(F)c2)c1 | 85.67 |
| Cc1cnn(C2CN(CC(=O)N(C)Cc3ccc(C)o3)C2)c1 | -130.6 |
| CN(CCC#N)C(=O)CN1CCC(c2cc3ccccc3[nH]2)CC1 | -2.857 |
| CC(C)(C)OC(=O)NCC1CCCCN1Cc1cccnc1 (stereo not given) | 4.728 |
| COCCN(Cc1sccc1C)c1nc(C)nc2sccc12 | -3.328 |
| Cc1[nH]nc(CCC(=O)N2C[C@H]3CC[C@@H]2CN(C(=O)N(C)C)C3)c1C | -18.31 |
| CC(=O)N1CCOC(CNC(=O)c2cccc(CCC(C)(C)O)c2)C1 (stereo not given) | 13.88 |
| O=C(O)C(F)(F)F.c1ccc(CN2CCc3ncnc(-c4ccoc4)c3CC2)nc1 | -8.699 |
| O=C(NCCCO)Nc1cccc(C[S+]([O-])c2ccccc2)c1 (stereo not given) | 2.569 |
| CN(Cc1ccc2c(c1)OCO2)Cc1nc(Cc2ccccc2)no1 | -7.147 |
| CC1CCCCN1C1CN(c2nc(C3CCCC3)nc3c2cnn3C)C1 (stereo not given) | 0.03102 |
| COc1ncc(-c2ccc(NC(C)=O)cc2)c(OC)n1 | 97.6 |
| CN(Cc1cnn(C)c1)c1nccc(-c2cc(C(=O)O)ccn2)n1 | 109.1 |
| CC(C)CS(=O)(=O)N1C[C@H]2C[C@H](C(=O)N3CCOCC3)[C@@H](C1)O2 | 113.5 |
| O=C(CCc1ccccc1)N1CCn2cc(CN3CCCC3)nc2C1 | 5.739 |
| Cc1cc(CN2CC[C@H]3[C@H]2CCN3S(C)(=O)=O)oc1C.O=C(O)C(F)(F)F | -17.79 |
| Cc1cccnc1N1CCC(c2nccn2Cc2cscn2)CC1 | -9.317 |
| CC(C)NC(=O)NC[C@H]1OC[C@@H](NCc2cccs2)[C@@H]1O | 11.97 |
| CSCc1cccc(S(=O)(=O)NCCCO)c1 | -5.091 |
| Cc1nc(CC(C)C)cc(C(=O)N2C[C@@H](N(C)C)[C@H](C(C)C)C2)n1 | -16.81 |
| CC(C(=O)Nc1ccc(N2CCCC2)nc1)n1ccnc1 (stereo not given) | -0.9927 |
| CC(=O)N1CCCN(CCCSCc2ccccc2)CC1 | -18.43 |

| Compound | Percent Effect [%] |
| --- | --- |
| COc1cc(-c2n[nH]c(CO)n2)cc(OC)c1OC | 101.2 |
| O=C(C1SCCc2ccccc21)N1CCC(O)CC1 (stereo not given) | -12.36 |
| CCN(C)C[C@@H]1CN(C(=O)c2cc(-c3ccc(F)cc3)n[nH]2)C[C@@H]1CO | 95.72 |
| Cc1nc(N2CCN(C(=O)c3ccc(O)cc3)CC2)c2cnn(C)c2n1 | 3.35 |
| CC1CCN(CC(=O)NC(C#N)c2cnn(-c3ccccc3)c2)CC1 (stereo not given) | -3.926 |
| O=S(=O)(CCCc1ccccc1)Cc1nnnn1C1CC1 | -8.499 |
| O=C(NCC1(O)CCC1)c1c(O)cc(Cl)cc1Cl | 97.98 |
| O=C(COC1CCCC1)NC(C(=O)Nc1cc[nH]n1)c1ccccc1 (stereo not given) | -15.76 |
| CC(C)(C)n1nnnc1CN(Cc1ccccc1)Cc1ccc(Cl)cc1 | 282.7 |
| N[C@H]1CN(S(=O)(=O)c2cccnc2)C[C@@H]1C1CC1 | -0.9551 |
| COCCC(=O)N1CCCCC1c1ccc(F)cc1 (stereo not given) | -2.369 |
| CCCc1cc(=O)[nH]c2nnc(SCC(=O)OC)n12 | 10.3 |
| CCN1CCCC1CN(CCN(C)C)S(=O)(=O)c1cccc(C#N)c1 (stereo not given) | -13.07 |
| Cc1ccccc1CSc1ncc(Br)c(C(=O)O)n1 | 130.2 |
| Cc1c(NCC(C)(C)C)cccc1C(=O)NCc1ncnn1C | -8.622 |
| Cc1cc(Cn2cc(C(C)Cc3ccc4c(c3)OCO4)nn2)n[nH]1 (stereo not given) | 3.819 |
| N#CCCNC(=O)CN1CCC(c2cc3ccccc3[nH]2)CC1 | 7.04 |
| Cn1cnc(S(=O)(=O)N2CCCC2)c1Cl | -6.345 |
| O=C(NCc1nc[nH]n1)c1cc(COc2cccc(F)c2)[nH]n1 | -19.41 |
| Cc1ccc(NC(=O)CSCc2cccnc2)nc1 | 4.357 |
| O=C(c1cccnc1)N1CCN(c2ccc(-n3cccc3)nn2)CC1 | -8.085 |
| CC(C)N(C)[C@@H]1CCN(S(C)(=O)=O)[C@H]1Cc1ccccc1 | 103.5 |
| O=C(Cn1cc(Cl)cn1)N1CCNC1=O | 95.03 |
| O=S(=O)(C1CC1)N1CCO[C@H]2[C@H](OCC3CC3)CC[C@@H]21 | 103.2 |
| CC(C)CCN1CCC2(CC1)NCc1ccccc1NC2=O | 110.4 |
| Cc1cc(CS(=O)(=O)c2ccccc2)no1 | -12.79 |
| COC[C@@H]1CC[C@H]2[C@H](CCN2S(=O)(=O)c2ccc(OC)cc2)O1 | -8.82 |

| Compound | Percent Effect [%] |
| --- | --- |
| CN(C)C(=O)c1ccc(NCCNc2ccc3ccccc3n2)nc1 | -5.082 |
| CCc1nc(CN2CCC(C(=O)N(C)C)CC2)cs1 | -2.315 |
| Cc1cc(C(=O)N2CCNC(=O)C2)c(C)n1CC(F)(F)F | -17.07 |
| Cc1cnc(C(=O)N2C[C@H]3CN(Cc4nccs4)C[C@H]3C2)cn1 | 103.8 |
| CCN(CC)CC(=O)NCc1cccnc1-n1cnc2ccccc21 | -2.03 |
| Cc1ccc(NC2CCN(C(=O)COc3cccnc3)CC2)nn1 | 0.9961 |
| COc1ccnc(CNc2nc(C)nc(C)c2C)c1 | -1.425 |
| CN(CC(=O)NC(c1ccc(F)cc1)C(F)(F)F)S(C)(=O)=O (stereo not given) | -15.92 |
| CCn1ncc2c1C(COC)N(C(=O)c1ccc3c(c1)OCO3)CC2.O=C(O)C(F)(F)F (stereo not given) | 10.43 |
| c1nc2c(c(N3CCOCC3)n1)CCNCC2 | 91.19 |
| COc1ccc2c(ccn2CCC(=O)Nc2n[nH]c(C(C)C)n2)c1 | 80.39 |
| O=C1CC2(CCCCC2)CC(=O)N1CC(O)COCc1ccc(Cl)cc1 (stereo not given) | -11.1 |
| O=c1n(Cc2cccc(C(F)(F)F)c2)nc2ncccn12 | 134.4 |
| O=C(N[C@@H]1CN(Cc2cccs2)[C@@H]2CCCO[C@@H]21)C1CC1 | -17.92 |
| CC(C)n1ccnc1C1CCCN(c2nc3ccccc3s2)C1 (stereo not given) | 8.79 |
| CN(C)C(=O)COCc1cncc2c1CCN(Cc1ccccc1)C2.O=C(O)C(F)(F)F.O=C(O)C(F)(F)F | -0.7445 |
| CCc1csc(C2CCCN(C(=O)c3ccc(=O)n(C)n3)C2)n1 (stereo not given) | -0.1419 |
| CN(Cc1cnn(C)c1)C(=O)CN1CCCCC1Cn1cncn1 (stereo not given) | -1.261 |
| COc1ccc(C(C(=O)O)N(C)Cc2ccon2)cc1Cl (stereo not given) | 4.9 |
| COCCN1C(=O)CCC12CCCN(Cc1nccs1)CC2.O=C(O)C(F)(F)F (stereo not given) | 12.79 |
| CC1CCN(C(=O)NCC(=O)N(C)CC(F)(F)F)C1 (stereo not given) | 103.3 |
| Cc1ccc(NC2CCN(C(=O)Cc3csc(C)n3)CC2)nn1 | 1.97 |
| O=C(O)c1cccc(C2CCCN(S(=O)(=O)C3CC3)C2)c1 (stereo not given) | 5.769 |
| O=c1ccncn1Cc1csc(C2CC2)n1 | -22.65 |
| CCN(CC)CCNC(=O)CCc1c(C)nn(-c2ccccc2Br)c1C | 111.1 |
| CCn1c(C2CCN(C(=O)c3cc(Cl)no3)CC2)nn(C)c1=O | 81.76 |
| O=C(O)C(F)(F)F.O=C(c1ccoc1)N1CCOC2(COCCN(c3ncccn3)C2)C1 (stereo not given) | 21.15 |

| Compound | Percent Effect [%] |
| --- | --- |
| CC(C)n1cnnc1CNC(=O)CCCOc1ccccc1F | -11.73 |
| Cc1ccccc1CCCN(Cc1ccccn1)S(C)(=O)=O | 19.14 |
| CNc1cc2c(nn1)CCN(C(=O)c1cc(C)no1)C2 | 125.3 |
| Cc1nc(C)n(CC2CCCN(c3ccnc(-c4ccccc4)n3)C2)n1 (stereo not given) | -14.72 |
| Cc1nc2c(c(NC3CC3)n1)CCN(C(=O)C1(C#N)CC1)CC2 | -9.329 |
| Cn1ccc(C(=O)NCc2ccc(N3CCCC3)nc2)cc1=O | -7.824 |
| CN(C)C1CCN(c2cc(-c3ccccc3)nc3ccnn23)C1 (stereo not given) | -6.733 |
| CC(C)c1cccc(-n2cc(O)c(C(=O)O)n2)c1 | 39.26 |
| COc1cc(C)c(C(C)NC(=O)Nc2nnc(C)s2)cc1OC (stereo not given) | -2.297 |
| O=c1c2sccc2nc2n1CCN(Cc1cccs1)CC2 | 5.975 |
| CSc1ccc(NC(=O)Cc2cccc(O)c2)nc1 | -26.55 |
| CN(CCNC(=O)N1CCCC1)C(=O)OC(C)(C)C | -14.2 |
| N#Cc1ccc(NCCCN2C(=O)COc3ccccc32)nc1 | -5.647 |
| N#Cc1c(F)cccc1N1CCC(NS(=O)(=O)c2cccs2)CC1 | -19.03 |
| CCc1nc2n(n1)CC(NCc1noc(-c3ccccc3)n1)CC2 (stereo not given) | -10.54 |
| COc1ccc(-c2noc([C@@H](C)NC(=O)NC(C)(C)C)c2C(=O)O)cc1 | -18.05 |
| CC(=O)N1CCC(c2nccnc2Nc2ncc(C)s2)CC1 | 69.11 |
| CCNc1cc2c(nn1)CCN(C(=O)c1ccoc1)C2 | 77.15 |
| Cc1csc(C2(NCc3nnc(-c4ccco4)o3)CCCC2)n1 | -3.858 |
| Cc1nc(CN2CCC3(CCCN(Cc4cnn(C)c4)C3)C2=O)cs1.O=C(O)C(F)(F)F.O=C(O)C(F)(F)F (stereo not given) | 12.7 |
| COc1ccc(CC(=O)N2CC[C@@H]3NC(=O)CC[C@@H]32)cc1 | -10.22 |
| COc1ccccc1OCc1cc(C(=O)N2CCC(NC(C)=O)C2)n[nH]1 (stereo not given) | -14.62 |
| CCN1C(=O)CCCC12CCCN(C(=O)c1ccncc1F)C2.O=C(O)C(F)(F)F (stereo not given) | 112.1 |
| CNc1ccnc(N2CC[C@@](O)(C3CCOCC3)[C@H](C)C2)n1 | 0.6002 |
